Hits are enriched below; roughly 19% of the tested compounds scored in any of these assays.
HT1080NT lethal – kills 2HG-producing HT-1080-NT fibrosarcoma cells; HT-1080-NT fibrosarcoma viability, CellTiter-Glo ATP luminescence, 48 h; Potency, µM (doses to about 46.1 µM), for inactives: at the highest dose activity, negative = less viability, hits mostly cytotoxic; 360,000 tested, 1.6% active;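 also: NT is the 2HG producing partner of a matched IDH1 knockdown line; potency is read from the fitted curve at half-maximal effect; 0% = DMSO-treated cells and -100% = media-only wells without cells; nearly all actives have a fitted effect of over 55% in size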
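HT-1080-NT fibrosarcoma cells (2HG-overproducing), 750 cells/well in RPMI with 5% FBS, dosed after 2 h and incubated 48 h at 37C. CellTiter-Glo luminescence normalized to DMSO and no-cell wells; concentration-response curves fitted and classed.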
IL-1B inflam inh – inhibitors of inflammasome signaling (IL-1 beta secretion); THP-1 LPS/ATP IL-1B secretion, AlphaLISA, 16 h; stronger effect = lower value; 360,000 tested, 4.7% active; AID 743279; activity change, % at 57.5 µM; in the data active = activity change below about -50%; inconclusive = mostly about -30% to -49%
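Secreted IL-1B measured by AlphaLISA bead assay after 16 h compound exposure of THP-1 cells; compounds (final up to 57.5 uM) added 1 h before LPS (250 ng/mL) and ATP (1.25 mM) stimulation; lower signal means less secretion.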
HT1080 IDH1KD tx – HT-1080 IDH1 knockdown cell toxicity (counter line); AID 686971; Potency, µM (highest dose often 46.1 µM), inactives show top-dose activity, negative = toxicity, most hits filed as cytotoxic; HT-1080 IDH1 knockdown viability, ATP luminescence, 48 h; 360,000 tested, 2% active;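 also: potency is read from the fitted curve at half-maximal effect; 0% = DMSO wells and -100% = cell-free medium wells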
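HT-1080-IDH1KD cells (IDH1 knocked down), 750/well in RPMI with 5% FBS, treated with compound 48 h at 37 degrees C. Viability by CellTiter-Glo luminescence, normalised to DMSO and no-cell wells; concentration-response curves classed.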
TDP1 cell CPT – growth inhibition of DT40 Tdp1-/-;hTDP1 cells with camptothecin (screen for TDP1 inhibitors); 420,000 tested, 12% active; AID 686979; chicken DT40 Tdp1-/-;hTDP1 cells + 20 nM CPT, ATP luminescence, 48 h; Potency, µM (titrated, usually from 46.2 µM), for inactives: at the highest dose activity change, negative = growth inhibition, hits mostly inhibitors; also: potency is read from the fitted curve at half-maximal effect; nearly all actives have a fitted effect of over 55% in size
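Chicken DT40 Tdp1-/- cells stably complemented with human TDP1 were seeded at 400 cells/well in medium containing 20 nM camptothecin, exposed to pin-transferred compounds, and grown at 37 °C for at least 48 hr. Viability was read as ATP luminescence.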
DT40 TDP1 no CPT – qHTS for Inhibitors of human tyrosyl-DNA phosphodiesterase 1 (TDP1): qHTS in cells in absence of CPT; DT40 Tdp1-/- hTDP1 cells, no CPT, ATP luminescence, 48 h; Potency, µM (highest dose often 46.2 µM), for the others: at the highest dose activity change, negative = growth inhibition, most hits filed as inhibitors; AID 686978, 2013; 420,000 tested, 15% active; also: potency is read from the fitted curve at half-maximal effect; nearly all actives have a fitted effect of over 55% in size
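Growth of hTDP1-complemented DT40 Tdp1-knockout cells is measured by ATP luminescence after at least 48 hr compound exposure at 37 °C, with DMSO substituting for the 20 nM CPT used in the parallel screen.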
* hit, by the source's call; ? = inconclusive; / = no result shown; [ ] = remark or other dose. Unless noted, calls follow the shape of the dose curve; as a rule, active = well fitted curve in the direction sought with a large enough effect; inconclusive = small, poorly fitted or top-dose-only effect, or another doubt; inactive = no such curve, though single readings can be large; an effect the other way counts as inactive or inconclusive. Unless noted, % is scaled to controls: 0 for no effect and ±100 for the full control effect.

SMILES	HT1080NT lethal	IL-1B inflam inh	HT1080 IDH1KD tx	TDP1 cell CPT	DT40 TDP1 no CPT
COC(=O)Cn1c(CN(C)Cc2ccccc2)nc2c1c(=O)n(C)c(=O)n2C	16.4%	64.0	8.1%	?	?
O=C(/C=C/c1c(F)cccc1Cl)c1ccc(F)cc1	?	-2.5	?	20.6µM*	25.9µM*
COc1cc(-c2nc(C)cnc2C)cc2c1OCCN(C(=O)Cc1cc(OC)c(OC)c(OC)c1)C2	/	/	/	9.2%[9.04 µM]	-5.3%
CC(=O)Nc1ccc(NC(=O)C(Cc2ccccc2)NS(=O)(=O)c2ccc3c(c2)oc(=O)n3C)cc1 (configuration not stated)	/	/	/	-8.9%	3.6%
Cc1ccc(C)c(NC(=S)/C(=C(\[O-])c2ccc(OC(F)F)cc2)[n+]2ccccc2)c1	-0.5%	31.5	1.7%	-24.5%	?
CC(OC(=O)CCc1nc2ccccc2c(=O)[nH]1)C(=O)Nc1ncc(Cl)cc1Cl (configuration not stated)	1.0%	-76.7*	-0.8%	-21.1%	-4.9%
O=C1NC[C@H](CCCCN2C[C@H](Cc3ccccc3)N(CCc3ccc(O)cc3)C(=O)C2=O)N(CCc2ccccc2)C1=O	19.8%	-7.1	16.3%	9.1%	-16.0%
CNc1nnc(Sc2ncccc2[N+](=O)[O-])s1	18.7%	/	-10.4%	8.2µM*	16.4µM*
CC1=CC(C)(C)NC(=S)N1c1ccc(C)c(C)c1	2.1%	-0.7	-3.8%	?	?
COCCN(C(=O)CCN1C(=O)C2CC=CCC2C1=O)c1c(N)n(CC(C)C)c(=O)[nH]c1=O (configuration not stated)	5.0%	6.5	9.4%	10.9%	16.3%
COc1ccc(NC(=O)Nc2ccc3c(c2)C(=O)N([C@H](C)CO)C[C@@H](C)[C@@H](CN(C)C(=O)C2CCCCC2)OCCCC[C@H](C)O3)cc1	-14.9%	-24.0	-11.0%	?	23.1µM*
CCOC(=O)[C@]12CCCC=C1N(Cc1ccc3c(c1)OCO3)C(=O)[C@H](CC(=O)NCCCCc1ccccc1)C2	?	-63.0*	11.6µM*	?	20.6µM*
O=[N+]([O-])c1cccc(COc2ccc(CN3CCOCC3)cc2)c1	2.1%	-17.0	3.0%	?	16.4µM*
CCNc1ccccc1CP(=O)(c1ccccc1)c1ccccc1O (configuration not stated)	-7.7%	-5.3	4.8%	?	2.59µM*
Oc1ccc(C[C@H]2CNC(=S)N2CC2CCCN2C[C@H](Cc2ccccc2)N2C[C@H](Cc3ccc(O)cc3)N(CCc3ccccc3)C2=S)cc1 (some centres not stated)	-20.2%	?	?	23.1µM*	23.1µM*
Cc1cccc2c1c1ccc3c(c1n2C)C(=O)C=CC3=O	0.3%	9.9	4.2%	0.461µM*	0.411µM*
Nc1cc2c(cc1O)CCCC2	-4.5%	27.1	-6.4%	?	?
COc1ccc(CN2CCCN(CC(=O)Nc3ccc4c(c3)OCCO4)S2(=O)=O)cc1	/	/	/	?	-19.5%
CC1=C(C(=O)OCCNC(=O)c2ccccc2O)C(c2ccccc2[N+](=O)[O-])C(C(=O)OCC2CCCO2)=C(C)N1 (configuration not stated)	-25.7%	-57.9*	?	18.4µM*	18.4µM*
CC12CC3CC(C)(C1)CC(C(=O)NC(=S)N1CCOCC1)(C3)C2	11.2µM*	-14.9	-16.4%	-5.5%	-9.3%
CCCCc1c(-c2ccc(F)cc2)ncn1CCc1ccccc1OC	?	?	?	?	20.6µM*
COc1nc(OC/C(N)=N/O)nc(N2CCOCC2)n1	-3.7%	0.0	0.9%	-3.8%	-10.4%
CCC1C(c2ccccc2)=CCC(C(=O)O)C1C (configuration not stated)	0.5%	-7.4	11.9%	17.6%	9.3%
Cc1cccc(N(Cc2ccccc2)C(=O)CSC(C)C(=O)Nc2cc(C)on2)c1 (configuration not stated)	0.6%	6.0	-26.3%	?	18.4µM*
C=CCOC(=O)Nc1nc(CCNC(=O)OC(C)(C)C)c(C(=O)O)s1	8.1%	-7.6	8.6%	12.4%	7.4%
COc1ccc(C(=O)NC(=S)Nc2ccc3c4c(cccc24)CC3)cc1OC	?	27.8	21.8%	?	?
CN(CC(=O)Nc1cccc(F)c1)C(=O)c1ccccc1CCc1ccccc1	-21.7%	-0.5	-15.7%	14.6µM*	20.6µM*
